Screening data: PubChem BioAssay, National Center for Advancing Translational Sciences (NCATS)
NPR1 antag: human Npr1 receptor antagonism; Potency, µM (series often up to 46.3 µM), hits mostly inhibitors; 76,000 tested, 1.6% active; AID 1347048; HEK293 hNpr1 GloSensor cGMP, ANP-stimulated luminescence; calls by dose curve; also: nearly all actives have a fitted effect of over 60% in size
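Compound pre-incubated 30 min at room temperature on GloSensor-loaded HEK293 cells stably carrying hNpr1 and the pGS-40F cGMP biosensor. Stimulation uses hNppA at 0.1 nM final; luminescence is taken at baseline and 20 min post-agonist.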
3T3 cytotox: cytotoxic compounds in NIH 3T3 cells; NIH 3T3 viability, CellTiter-Glo ATP luminescence, 48-72 h; 94,000 tested, 4.3% active; Potency, µM (series often up to 96.7 µM), actives largely listed as inhibitors; also: nearly all actives have a fitted effect of over 55% in size
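Cytotoxicity is measured as loss of cellular ATP: NIH 3T3 cells (400/well) are exposed to compound for 48 or 72 hr at 37 °C, then CellTiter-Glo luminescence is imaged after 10 min at room temperature.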
Luciferase inh: blocks purified firefly luciferase enzyme activity. P08659. purified P. pyralis luciferase, luminescence, biochemical. Potency, µM (titrated, usually from 115 µM), usual class: inhibitors. 76,000 tested, 2.5% active. AID 1347043; also: nearly all actives have a fitted effect of over 65% in size
Target sequence (P08659 whole entry, looked up): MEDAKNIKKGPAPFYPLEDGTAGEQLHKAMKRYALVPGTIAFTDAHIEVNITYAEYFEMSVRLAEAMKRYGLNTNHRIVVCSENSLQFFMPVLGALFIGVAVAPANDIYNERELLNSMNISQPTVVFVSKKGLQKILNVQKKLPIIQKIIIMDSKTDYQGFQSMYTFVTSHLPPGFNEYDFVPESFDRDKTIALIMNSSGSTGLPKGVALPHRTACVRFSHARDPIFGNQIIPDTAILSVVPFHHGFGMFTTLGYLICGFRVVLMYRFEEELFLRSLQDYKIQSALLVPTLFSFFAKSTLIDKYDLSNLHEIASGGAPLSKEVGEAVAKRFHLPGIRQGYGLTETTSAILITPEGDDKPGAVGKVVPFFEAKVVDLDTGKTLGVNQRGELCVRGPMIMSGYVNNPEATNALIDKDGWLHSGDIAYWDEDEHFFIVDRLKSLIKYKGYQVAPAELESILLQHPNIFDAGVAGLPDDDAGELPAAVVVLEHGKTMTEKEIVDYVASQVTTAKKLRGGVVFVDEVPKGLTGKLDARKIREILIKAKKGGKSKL
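FLuc 10nM, D-luciferin 10uM, ATP 10uM, Mg acetate 10mM, Tris acetate pH 7.5, Tween/BSA; cpd qHTS; enzyme added last; CCD luminescence.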
HEK cytotox: kills HEK 293 cells; AID 1345083; HEK 293 viability, ATP luminescence (CellTiter-Glo), 48-72 h; Potency, µM (top dose mostly 115 µM), actives largely listed as inhibitors; 94,000 tested, 6.6% active; also: nearly all actives have a fitted effect of over 60% in size
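qHTS cytotoxicity; HEK 293, 250 cells/well; compound pinned; 48 or 72 hr, 37 degree Celsius, 5% CO2, 95% humidity; CellTiter-Glo, 10 min RT; luminescence (ATP).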
Of the large screens only hits and unclear results are named; the others gave an inactive call; ! = not active in a repeat. Only some compounds are listed: those with a hit (about 11% of all), similar ones and a draw of the others. Unless noted, calls follow the shape of the dose curve; as a rule, active = well fitted curve in the direction sought with a large enough effect; inconclusive = small, poorly fitted or top-dose-only effect, or another doubt; inactive = no such curve, though single readings can be large; an effect the other way counts as inactive or inconclusive.

CN1Cc2ccc(Nc3ccccc3)nc2C(C)(C(=O)NCCc2ccccn2)C1 (centres undefined)	3T3 cytotox inconclusive, HEK cytotox inconclusive
CC(=O)c1ccc(NC(=O)O[C@@H]2CO[C@H]3[C@@H]2OC[C@@H]3NC(=O)Nc2ccccc2)cc1	Luciferase inh inconclusive, HEK cytotox inconclusive
COCC(=O)N1CCN(c2nccc(Nc3ccccc3Cl)n2)CC1	3T3 cytotox inconclusive (no result: NPR1 antag, Luciferase inh)
Cc1cc(C(=O)N[C@H]2[C@H](O)[C@H](O)C[C@@H]2c2ccccc2)c(C(F)(F)F)o1	none
CCN1c2cc(C(=O)Nc3ccc(OC)c(OC)c3)ccc2C(=O)N2CCCCCC21 (centres undefined)	3T3 cytotox inconclusive, HEK cytotox 44.7µM
CCN1c2cc(C(=O)Nc3ccc(OC)c(OC)c3)ccc2C(=O)N2CCCCC21 (centres undefined)	3T3 cytotox inconclusive, HEK cytotox inconclusive
CC(C)N1C(=O)Cc2ccccc2C1C(=O)NCc1cccc(F)c1 (centres undefined)	none
CN1C[C@@H](NC(=O)CCC(=O)O)C[C@H]1c1nc(-c2ccc3ccccc3c2)no1	Luciferase inh 32µM
N#Cc1ccc(CNC(=O)[C@@H]2Cc3nc[nH]c3CN2CC2CCCCC2)cc1	HEK cytotox inconclusive
Cn1ccnc1C(=O)N1CCC(Cc2ccc(CCC(=O)N3CCCC3)cc2)CC1	3T3 cytotox inconclusive, HEK cytotox 40µM (no result: NPR1 antag, Luciferase inh)
CN1CCC2(C1)CN(Cc1ccccc1)c1ccc(C(=O)NC3CC3)cc12 (centres undefined)	HEK cytotox inconclusive
COCCN1CCCN(C(=O)c2cccc(OC)c2)c2ccccc21	HEK cytotox inconclusive
CC(=O)N1CCC(Nc2ncccc2-c2cc(-c3ccccc3)nc3c(C)noc23)CC1	3T3 cytotox inconclusive, HEK cytotox 100µM
CC1=C[C@@H](CN(C)CCC#N)[C@H](C(C)C)C[C@H]1Cc1nnc(-c2ccccc2F)o1	NPR1 antag inconclusive, 3T3 cytotox inconclusive, HEK cytotox 79.4µM
COc1ccc2nc([C@H]3CCN(CC(C)C)C3)[nH]c2c1	3T3 cytotox 112µM, HEK cytotox 89µM
CC1=C[C@@H](CN2CCN(c3ncccn3)CC2)[C@H](C(C)C)C[C@H]1Cc1nnc(Cc2c[nH]c3ccccc23)o1	3T3 cytotox inconclusive, HEK cytotox 44.7µM
CC(=O)NC1(C)CCN(Cc2cccc(-c3ccc4c(c3)OCCN4C)c2)C1 (centres undefined)	NPR1 antag inconclusive, 3T3 cytotox 89.1µM, Luciferase inh 22.4µM, HEK cytotox inconclusive
COCc1nc(N2CCC(c3cc(=O)[nH]c(C)n3)CC2)c2cnn(C)c2n1	none
O=C(c1ccccc1)N1CCc2nc(-c3ccccc3)nc(-c3ccc(Cl)cc3)c2C1	3T3 cytotox inconclusive, HEK cytotox inconclusive
COc1ccc(OC)c(NC(=O)C2CCN(c3cnc4nccnc4c3)CC2)c1	3T3 cytotox inconclusive, HEK cytotox 40µM
COc1ccc(CN2Cc3cc(NC(=O)c4ccc(F)cc4)ccc3OC(C)C2=O)c(OC)c1 (centres undefined)	HEK cytotox inconclusive
Cc1ccc(C(=O)N2CCC(n3cnnc3-c3ccccc3)CC2)s1	none (no result: NPR1 antag, Luciferase inh)
COCC(=O)N1CCCN(CCc2ccccc2)c2ccccc21	HEK cytotox 35.5µM
O=C(NC1CCCCCC1)c1cc(-c2ccc(Cl)cc2Cl)c2nncn2n1	3T3 cytotox inconclusive, HEK cytotox 40µM (no result: NPR1 antag, Luciferase inh)
CCOc1ccc(-c2cc3c(=O)n(CCNC(=O)C4(c5ccccc5)CC4)ccn3n2)cc1	Luciferase inh 25.1µM
COc1ccccc1CC(=O)N1CCCc2ncc(C(=O)NCc3ccc(OC)c(OC)c3)cc21	NPR1 antag inconclusive, HEK cytotox inconclusive
O=C(c1ccc(C(F)(F)F)cc1)N1CCc2nc(-c3ccc(Cl)cc3)nc(-c3ccccc3)c2C1	HEK cytotox 20µM
CN(C)c1ccc(C(=O)N[C@H]2C[C@@H](c3nc(-c4ccc5c(c4)OCO5)no3)N(C)C2)cc1	3T3 cytotox inconclusive, HEK cytotox inconclusive
O=C(Nc1ccc2ncnc(N3CCCCC3)c2c1)c1cc(F)cc(F)c1	NPR1 antag inconclusive, 3T3 cytotox inconclusive, HEK cytotox inconclusive
Cn1ncc2c(N3CCN(S(N)(=O)=O)CC3)nc(-c3cccnc3)nc21	3T3 cytotox 39.8µM, HEK cytotox inconclusive
CCOC(=O)[C@@H]1CN(C(=O)OCC)[C@H]2c3ccccc3O[C@@H]12	3T3 cytotox inconclusive (no result: NPR1 antag, Luciferase inh)
Fc1ccccc1-c1noc(-c2nc(Cc3ccccc3)no2)n1	Luciferase inh 20µM
CC1(c2ccccc2)N(Cc2cccnc2)C(=O)OC12CCN(C(=O)c1ccc(Oc3ccccc3)cc1)CC2 (centres undefined)	3T3 cytotox inconclusive, HEK cytotox 25.1µM
CC(=O)N1CCC(Nc2cc(-c3ccc(Cl)cc3)nc3c(C)noc23)CC1	3T3 cytotox inconclusive, HEK cytotox inconclusive
O=C(NC1CCN(Cc2cccc(-c3cccs3)c2)CC1)c1cccc(Cl)c1	3T3 cytotox inconclusive, HEK cytotox 20µM! (no result: NPR1 antag, Luciferase inh)
Cc1ccc(-c2ccccc2CN2CCN(C(=O)Nc3ccccc3)CC2)cc1Cl	3T3 cytotox inconclusive, HEK cytotox 32µM (no result: NPR1 antag, Luciferase inh)
CCCN1C(=O)CCc2cc(NC(=O)c3ccc(OC(F)(F)F)cc3)ccc21	NPR1 antag inconclusive, 3T3 cytotox 39.8µM, Luciferase inh inconclusive, HEK cytotox inconclusive
COc1ccc(C(=O)N[C@@H]2CN(c3ncccn3)C[C@H]2CN(C)C)cn1	none
COC(=O)N1CCC[C@@H]1C(=O)N1CCCC(c2nc3ccncc3[nH]2)C1 (some centres undefined)	none (no result: NPR1 antag, Luciferase inh)
O=C(NC1CCCN(c2cc(-c3ccc(Cl)cc3)[nH]n2)C1)c1ccc(Br)o1 (centres undefined)	3T3 cytotox inconclusive, HEK cytotox 44.7µM
COc1c[nH]c(CN2CCCC(CCc3ccccc3C)C2)cc1=O (centres undefined)	none
CCN1CCC(N2CCC(Oc3ccccc3-c3nc(-c4ccncc4)no3)C2)CC1 (centres undefined)	3T3 cytotox 6.3µM, HEK cytotox 13µM
COc1cccc(Nc2ncc3c(n2)C(C)(C(=O)NCC2CC2)CC3)c1 (centres undefined)	3T3 cytotox inconclusive, HEK cytotox 50.1µM
O[C@H]1[C@H](NCc2ccc(-c3ccccc3)cc2)[C@H]2CO[C@H](O2)[C@@H]1Sc1ccccc1	NPR1 antag inconclusive, 3T3 cytotox 63µM, HEK cytotox 40µM
Cc1ccccc1C(=O)N1CCCC(C(=O)N2CCCC(c3nc4ccncc4[nH]3)C2)C1 (centres undefined)	none (no result: NPR1 antag, Luciferase inh)
CN1CCC2(C1)CN(Cc1ccccc1)c1ccc(C(=O)NC3CCCCC3)cc12 (centres undefined)	3T3 cytotox inconclusive, HEK cytotox 79.4µM
CCOc1ccccc1NC(=O)Cn1c(=O)c(-c2noc(C)n2)c2n(c1=O)CCCC2	none
COC(=O)c1cccc(NC(=O)C2CCc3sc(C(=O)N(C)C)cc3C2)c1 (centres undefined)	3T3 cytotox inconclusive, HEK cytotox 44.7µM
COc1ccc(CN2CC(O)CN([S+](=O)([O-])c3ccc(F)cc3)CC2=O)cc1 (centres undefined)	HEK cytotox inconclusive (no result: NPR1 antag, Luciferase inh)
COc1ccc(C(=O)N2CCOC3(CCN([S+](C)(=O)[O-])CC3)C2)cc1	none (no result: NPR1 antag, Luciferase inh)
CC1(COc2ccc3[nH]ccc3c2)COc2ccc(C(=O)Nc3cccnc3)cc2N1 (centres undefined)	NPR1 antag inconclusive, 3T3 cytotox 89µM, HEK cytotox 100µM
